# The source made the active and inactive calls. Unless noted, no rule for the calls is given here.
# Experiments:
# [1] = system: XIP peptide (Xip251-270) binding; assay: XIP fragment 251-270 binding compounds – biochemical, small-molecule microarray, fluorescence 635/667 nm, 0.1 µg/mL protein, primary screen (AID 1182); details: fluorescent protein binding, 635 nm, higher = more signal, called active from +8 up or from −8 down
# XIP peptide (Xip251-270) = assay: compounds binding XIP fragment 251-270 – biochemical, small-molecule microarray, fluorescence 635/667 nm, 0.5 µg/mL protein, primary screen (AID 1183); details: fluorescence 635 nm, higher = more signal
# [2] = blood-stage malaria parasite viability loss – strain 3D7, DAPI fluorescence, 100 nL, primary screen (AID 1184);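 also: parasites grown inside human red blood cells in medium with human serum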; details: P. falciparum 3D7 growth, 3 d, higher = more signal
# [3] = target: Homeobox protein Hox-A13 (Mus musculus) (UniProt Q62424); assay: disruptors of Hoxa13 oligonucleotide interaction – biochemical, fluorescence polarization, labeled oligonucleotide, primary screen (AID 1185); details: Hoxa13:DNA binding, 15 min, higher = more signal, called active from +8 up or from −8 down
# [4] = blockers of DNA damage checkpoint Chk1 activation – imaging, HeLa, hydroxyurea, phospho-Chk1 antibody, percent positive cells, primary screen (AID 1186); details: hydroxyurea-induced phospho-Chk1 immunofluorescence imaging, higher = more signal
# [5] = blockers of DNA damage checkpoint Chk1 activation – imaging, HeLa, hydroxyurea, phospho-Chk1 nuclear intensity, primary screen (AID 1187); details: hydroxyurea-induced phospho-Chk1 immunofluorescence imaging, higher = more signal
# Sequence of Homeobox protein Hox-A13 (Mus musculus) (Q62424 whole entry, looked up): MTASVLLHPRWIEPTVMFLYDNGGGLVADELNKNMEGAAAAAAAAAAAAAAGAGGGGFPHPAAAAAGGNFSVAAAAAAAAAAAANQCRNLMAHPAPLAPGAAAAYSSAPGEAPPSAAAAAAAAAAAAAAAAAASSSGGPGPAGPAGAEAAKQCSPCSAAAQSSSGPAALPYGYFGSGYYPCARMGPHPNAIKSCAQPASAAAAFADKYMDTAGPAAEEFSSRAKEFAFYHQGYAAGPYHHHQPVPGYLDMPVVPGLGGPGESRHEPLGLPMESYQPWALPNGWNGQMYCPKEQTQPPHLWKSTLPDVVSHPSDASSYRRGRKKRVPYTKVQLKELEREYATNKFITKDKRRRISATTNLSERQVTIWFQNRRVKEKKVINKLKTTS
SMILES,composite z-score [1],composite z-score (XIP peptide (Xip251-270)),z-score [2],z-score [3],z-score [4],z-score [5]
CCN1C(C)=C(C(=O)OC)[C@@H](c2ccccc2)N2C(=O)[C@](O)(C(=O)OC)[C@@H](c3ccccc3)C(C(C)=O)=C12,-0.192 (inactive),-1.35,-1.56,-1.27 (inactive),–,–
C[C@H]1COC(=O)[C@@H]2CCCN2C(=O)[C@@H](C)COC(=O)[C@@H]2CCCN2C1=O,-0.0153 (inactive),0.454,-0.12,-5.05 (inactive),–,–
CO[C@H]1COC(=O)[C@H](C)COC(=O)[C@H](Cc2ccccc2)NC(=O)CC=C[C@H]1C,-0.454 (inactive),0.613,0.724,0.57 (inactive),–,–
C[C@H]1COC(=O)[C@H](Cc2ccccc2)NC(=O)[C@@H](C)COC(=O)[C@H](Cc2ccccc2)NC1=O,0.767 (inactive),0.342,-0.703,1.01 (inactive),–,–
COc1cccc([C@@H]2[C@@H](C)CC[C@H]3C(=O)N4[C@H](c5cccc(OC)c5)[C@@H](C)CC[C@H]4C(=O)N23)c1,-0.142 (inactive),0.379,0.137,-1.96 (inactive),–,–
CCC(=O)[C@]12O[C@@]3([C@@H]4C(=O)OCC[C@@H]41)N(CC)C(C)=C(C(=O)OC)[C@@H](c1ccccc1)N3C2=O,0.592 (inactive),-0.499,-1.06,-0.864 (inactive),–,–
CO[C@H]1COC(=O)[C@H](C)NC(=O)CC=C[C@@H](C)[C@H](NS(=O)(=O)c2ccc(C)cc2)COC(=O)[C@@H](OCc2ccccc2)C=C[C@@H]1C,-0.253 (inactive),0.72,-0.569,-1.21 (inactive),–,–
CO[C@@H]1COC(=O)[C@H](C)NC(=O)CC=C[C@@H](C)[C@H](NS(=O)(=O)c2ccc(C)cc2)COC(=O)CC=C[C@@H]1C,-0.44 (inactive),-0.507,0.635,0.769 (inactive),–,–
CCC(=O)[C@]12O[C@@]3([C@@H]4C(=O)OCC[C@@H]41)N(Cc1ccccc1)C(C)=C(C(=O)OC)[C@@H](c1ccccc1)N3C2=O,0.195 (inactive),-0.573,1.24,-4.26 (inactive),–,–
CCN1C(C)=C(C(=O)OC)[C@@H](c2ccccc2)N2C(=O)[C@@]3(C(=O)OC)O[C@@]12[C@@H]1C(=O)CCC[C@@H]13,-0.147 (inactive),-1.03,-0.625,-0.386 (inactive),–,–
COc1cccc([C@H]2N[C@H](C(=O)O)CC[C@@H]2C)c1,0.253 (inactive),-0.567,-1.4,3.05 (inactive),–,–
CO[C@@H]1COC(=O)[C@@H]2CCCN2C(=O)CC=C[C@@H](C)[C@H](OC)COC(=O)[C@@H]2CCCN2C(=O)CC=C[C@H]1C,0.284 (inactive),0.352,0.583,-0.507 (inactive),–,–
C=CCc1cccc([C@H]2N[C@H](C(=O)O)CC[C@@H]2C)c1,0.517 (inactive),0.921,-0.441,0.811 (inactive),–,–
CO[C@H]1COC(=O)CC=C[C@H](C)COC(=O)[C@@H](OCc2ccccc2)C=C[C@@H]1C,0.225 (inactive),0.547,-1.58,1.89 (inactive),–,–
CO[C@@H]1COC(=O)CC=C[C@@H](C)[C@H](OC)COC(=O)CC=C[C@H]1C,-0.583 (inactive),0.428,0.674,-0.26 (inactive),–,–
CO[C@@H]1COC(=O)[C@H](COCc2ccccc2)NC(=O)CC=C[C@@H](C)[C@H](OC)COC(=O)[C@H](COCc2ccccc2)NC(=O)CC=C[C@H]1C,0.271 (inactive),-0.713,-0.989,0.421 (inactive),–,–
CC(=O)Nc1ccc([C@H]2[C@H](C)CC[C@H]3C(=O)N4[C@@H](CC[C@@H](C)[C@@H]4c4ccc(NC(C)=O)cc4)C(=O)N32)cc1,1.46 (inactive),0.757,0.179,-6.37 (inactive),–,–
CO[C@H]1COC(=O)CC=C[C@@H](C)COC(=O)[C@@H](C)NC(=O)CC=C[C@@H]1C,0.89 (inactive),0.405,-0.437,0.382 (inactive),–,–
C#CCCCON=C1C[C@@H](O)[C@@H](O)[C@@H]2[C@@H]3C(=O)N(Cc4ccc5c(c4)OCO5)C(=O)[C@@H]3CC[C@H]12,0.892 (inactive),0.783,0.594,-0.469 (inactive),–,–
CSCC[C@@H]1NC(=O)CC=C[C@@H](C)COC(=O)[C@H](CCSC)NC(=O)CC=C[C@@H](C)COC1=O,0.223 (inactive),-0.467,-0.145,1.03 (inactive),–,–
O=C(O)[C@@H]1Cc2c([nH]c3ccccc23)[C@@H](c2ccccc2)N1,0.0176 (inactive),0.0822,-0.421,0.969 (inactive),–,–
C[C@@H]1C=CCC(=O)OC[C@H]2O[C@@H](C=C[C@@H]2O)[C@H](C)C=CCC(=O)OC[C@H]2O[C@H]1C=C[C@@H]2O,0.424 (inactive),0.466,-2.25,-1.31 (inactive),–,–

SMILES,composite z-score [1],composite z-score (XIP peptide (Xip251-270)),z-score [2],z-score [3],z-score [4],z-score [5]
C#CCCCON=C1C[C@@H](O)[C@@H](O)[C@@H]2[C@@H]3C(=O)N(Cc4ccc5c(c4)OCO5)C(=O)[C@@H]3CC[C@@H]12,0.32 (inactive),0.104,-0.0159,-0.476 (inactive),–,–
C=CCc1cccc([C@@H]2[C@@H](C)CC[C@H]3C(=O)N4[C@H](c5cccc(CC=C)c5)[C@@H](C)CC[C@H]4C(=O)N23)c1,0.718 (inactive),0.336,-0.729,-3.9 (inactive),–,–
CO[C@H]1COC(=O)[C@H](Cc2ccccc2)NC(=O)CC=C[C@@H](C)[C@H](OC)COC(=O)CC=C[C@@H]1C,-0.707 (inactive),0.0418,0.0348,1.05 (inactive),–,–
CCN1C(C)=C(C(=O)OC)[C@@H](c2ccccc2)N2C(=O)[C@@]3(C(=O)OC)O[C@@]12[C@@H]1C(=O)N(c2ccccc2)C(=O)[C@@H]13,0.357 (inactive),0.9,-0.425,-0.559 (inactive),–,–
COC(=O)C1=C(C)N(Cc2ccccc2)c2c(C(=O)OC)c(C(=O)OC)c(C(=O)OC)c(=O)n2[C@@H]1c1ccccc1,0.17 (inactive),-0.0775,0.149,-2.2 (inactive),–,–
CO[C@@H]1COC(=O)CC=C[C@H](C)COC(=O)[C@H](Cc2ccccc2)NC(=O)CC=C[C@H]1C,0.717 (inactive),0.18,0.684,-0.631 (inactive),–,–
CCN1C(C)=C(C(=O)OC)[C@@H](c2ccccc2)N2C(=O)[C@](O)(C(=O)OC)[C@@H](c3ccccc3)C(C(=O)c3ccccc3)=C12,-0.176 (inactive),0.283,0.245,-4.23 (inactive),–,–
CO[C@H]1COC(=O)[C@H](CCSC)NC(=O)CC=C[C@@H](C)COC(=O)[C@@H](OCc2ccccc2)C=C[C@@H]1C,0.786 (inactive),0.581,-0.115,0.26 (inactive),–,–
C[C@@H]1CC[C@H]2C(=O)N3[C@@H](CC[C@@H](C)[C@@H]3c3cccc(N4CCOCC4)c3)C(=O)N2[C@H]1c1cccc(Br)c1,0.806 (inactive),0.541,0.656,-5.55 (inactive),–,–
Cc1ccc(S(=O)(=O)N[C@H]2COC(=O)CC=C[C@H](C)COC(=O)N[C@@H](C)C(=O)CC=C[C@@H]2C)cc1,-0.478 (inactive),0.619,-1.23,-1.11 (inactive),–,–
CO[C@@H]1COC(=O)[C@H](C)NC(=O)CC=C[C@@H](C)[C@H](OC)COC(=O)[C@H](C)NC(=O)CC=C[C@H]1C,-0.479 (inactive),0.132,0.363,0.229 (inactive),–,–
CO[C@H]1COC(=O)[C@@H](OCc2ccccc2)C=C[C@H](C)[C@@H](OC)COC(=O)[C@H](OCc2ccccc2)C=C[C@@H]1C,-1.11 (inactive),-0.267,0.313,0.371 (inactive),–,–
COc1cc([C@@H]2N[C@H](C(=O)O)Cc3c2[nH]c2ccccc32)cc(OC)c1OC,-0.374 (inactive),0.564,-0.0372,-1.66 (inactive),–,–
C=C(COC)/C(=C/C[C@H](OC(C)=O)c1ccc(OCCO)cc1)c1cnc2ccccc2c1,0.878 (inactive),0.0356,-3.08,-3.6 (inactive),-0.619 (inactive),-0.632 (inactive)
C=C[C@H](OC)[C@@H](OC(=O)Nc1ccc(SC)cc1)c1ccc(O)c(F)c1,2.52 (inactive),0.719,0.188,-2.14 (inactive),-1.07 (inactive),-0.478 (inactive)
CCN1C(C)=C(C(=O)OC)[C@@H](c2ccccc2)N2C(=O)[C@@]3(C(=O)OC)O[C@@]12[C@@H]1C(=O)N(C)C(=O)[C@@H]13,1.38 (inactive),0.87,-0.138,-0.663 (inactive),–,–
C[C@@H]1NC(=O)CC=C[C@@H](C)[C@@H]2C=C[C@H](O)[C@@H](COC(=O)[C@H](C)NC(=O)CC=C[C@@H](C)[C@@H]3C=C[C@H](O)[C@@H](COC1=O)O3)O2,-0.217 (inactive),0.221,-1.47,0.881 (inactive),–,–
Cc1ccc(N2C(=O)c3ccccc3[C@@H](C(=O)NCC(F)(F)F)[C@@H]2c2ccc(CO)cc2)nc1,-0.118 (inactive),-0.138,-0.0188,-0.71 (inactive),-0.0128 (inactive),0.171 (inactive)
CO[C@H]1COC(=O)[C@@H](C)NC(=O)CC=C[C@@H](C)[C@H](OC)COC(=O)CC=C[C@@H]1C,0.649 (inactive),0.517,-0.243,0.334 (inactive),–,–
CCOC(=O)C[C@H]1[C@H](OC(=O)Cc2ccc3c(c2)OCO3)[C@@H](NC(=O)c2ccc3ccccc3c2)c2cc(OCCCO)ccc2N1C(=O)Cc1ccc(OC)cc1,1.46 (inactive),0.737,-0.415,-2.03 (inactive),0.407 (inactive),0.668 (inactive)
C[C@@H]1CC[C@H]2C(=O)N3CCC[C@H]3C(=O)N2[C@H]1c1ccc(Br)cc1,0.557 (inactive),-0.374,0.371,0.0636 (inactive),–,–
Cc1ccc(S[C@]2(C(=O)NC(C)C)CC(=O)N(C3Cc4ccccc4C3)[C@@H]2c2ccc(CO)cc2)cc1,0.137 (inactive),0.882,-1.29,-3.21 (inactive),0.0695 (inactive),0.0887 (inactive)
